Screens deposited in PubChem by National Center for Advancing Translational Sciences (NCATS).
A549 viability: Nrf2 qHTS screen for inhibitors: counterscreen for cytotoxicity; Potency, µM (titrated, usually from 46 µM), inactives show top-dose activity change, negative = cytotoxicity, most hits filed as inhibitors; A549 ARE-Fluc cells, CellTiter-Fluor viability, 18-24 h; AID 504648, 2011; 390,000 tested, 0.16% active; also: % is scaled to controls: 0 for no effect and ±100 for the full control effect
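A549 ARE_Fluc cells in 5% FBS OPTI-MEM were exposed to compounds in concentration-response for 18-24 h at 37 deg C. Viability was read by CellTiter-Fluor fluorescence (Ex 405/Em 525) after 30 min, before the luciferase read.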
IDH1 R132H inh: qHTS for Inhibitors of mutant isocitrate dehydrogenase 1 (IDH1): qHTS. Isocitrate dehydrogenase [NADP] cytoplasmic (Homo sapiens), O75874. IDH1-R132H enzyme, NADPH consumption, diaphorase/resazurin fluorescence. Potency, µM (highest dose often 76.6 µM), for inactives: top-dose activity change, negative = inhibition, hits mostly inhibitors. 390,000 tested, 0.093% active; also: % is scaled to controls: 0 for no effect and ±100 for the full control effect; nearly all actives have a fitted effect of over 65% in size
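IDH1-R132H (0.5 ug/mL) preincubated 30 min with compound, then NADPH (0.016 mM) and alpha-KG (2 mM) added; 80 min at RT, pH 7.5. Remaining NADPH coupled via diaphorase/resazurin to fluorescence (540/590 nm); concentration-response curves normalized to no-enzyme control.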
TrxR1 inh: qHTS Assay for Inhibitors of Mammalian Selenoprotein Thioredoxin Reductase 1 (TrxR1): qHTS. Thioredoxin reductase 1, cytoplasmic (Rattus norvegicus), O89049. recombinant rTrxR1, NADPH fluorescence consumption, selenite substrate. Potency, µM (highest dose often 114 µM), without a hit: at the top dose activity change, negative = inhibition, hits mostly inhibitors. 390,000 tested, 1% active. AID 588453, 2011; also: % is scaled to controls: 0 for no effect and ±100 for the full control effect; nearly all actives have a fitted effect of over 65% in size
Target sequence (O89049 whole entry, looked up): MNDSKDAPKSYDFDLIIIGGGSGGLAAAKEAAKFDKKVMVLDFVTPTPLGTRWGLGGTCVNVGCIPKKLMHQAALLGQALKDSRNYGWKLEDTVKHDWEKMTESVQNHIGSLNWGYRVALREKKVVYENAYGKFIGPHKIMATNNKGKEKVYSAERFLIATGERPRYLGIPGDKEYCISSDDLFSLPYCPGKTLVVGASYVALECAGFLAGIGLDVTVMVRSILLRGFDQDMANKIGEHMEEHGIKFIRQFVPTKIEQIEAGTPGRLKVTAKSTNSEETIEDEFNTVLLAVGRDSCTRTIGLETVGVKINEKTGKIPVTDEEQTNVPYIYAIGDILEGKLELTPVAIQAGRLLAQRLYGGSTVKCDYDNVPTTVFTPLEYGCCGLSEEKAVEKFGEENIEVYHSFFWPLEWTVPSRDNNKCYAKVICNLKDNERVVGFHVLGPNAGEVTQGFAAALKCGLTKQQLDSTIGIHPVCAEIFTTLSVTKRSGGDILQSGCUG
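Rat TrxR1 (90 nM in the dispensed reagent) was pre-reduced with 400 uM NADPH for 5 min at room temperature, then incubated with compound for 15 min. After 400 uM selenite was added, NADPH fluorescence (Ex 340/Em 450 nm) was followed for 8 min.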
Nrf2 block: Nrf2 qHTS screen for inhibitors; 360,000 tested, 2.1% active; AID 504444, 2011; Potency, µM (titrated, usually from 46 µM), without a hit: at the highest dose activity change, negative = inhibition, usual class: inhibitors; A549 ARE-Fluc reporter, luciferase luminescence, 18-24 h; also: % is scaled to controls: 0 for no effect and ±100 for the full control effect; nearly all actives have a fitted effect of over 60% in size
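Nrf2 function is reported as luminescence of an ARE-controlled luciferase in A549 cells. Compounds were tested at several concentrations, and a CellTiter-Fluor read on the same wells flagged cytotoxicity.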
TrxR1 substrate: qHTS Assay for Substrates of Mammalian Selenoprotein Thioredoxin Reductase 1 (TrxR1): qHTS; Potency, µM (titrated, usually from 114 µM), without a hit: top-dose activity change, negative = substrate turnover; AID 588456, 2011; Thioredoxin reductase 1, cytoplasmic (Rattus norvegicus), O89049; purified TrxR1 substrate turnover, NADPH consumption readout; 390,000 tested, 0.01% active; also: % is scaled to controls: 0 for no effect and ±100 for the full control effect; nearly all actives have a fitted effect of over 50% in size
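Rat TrxR1, dispensed at 90 nM, was prereduced with 400 uM NADPH (final) for 5 min at ~22 deg C, then incubated with compound 15 min before 400 uM selenite. A first-read NADPH fluorescence drop versus no-compound background flagged substrates.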
Mito fusion yeast: qHTS Assay for Small Molecule Inhibitors of Mitochondrial Division or Activators of Mitochondrial Fusion. 320,000 tested, 0.23% active. S. cerevisiae fusion-defective mutant growth rescue, CellTiterGlo 48 h. Potency, µM (highest dose often 46.1 µM), inactives show at the top dose growth rescue (activation), hits mostly activators; also: % of control where 0% means no effect; nearly all actives have a fitted effect of over 45% in size
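Temperature-sensitive fusion-defective S. cerevisiae (e.g. fzo1-1, mgm1-5) were grown with compound in YPEG medium (3% ethanol, 3% glycerol) for 48 hours at 37C. Growth rescue was measured as viability by CellTiterGlo luminescence after 10 minutes at ambient.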
* = called active by the depositor; ? = inconclusive; . = not tested or not shown; ! = not confirmed by another sample; [ ] = another dose, or the depositor's remark. This is a sample that favours compounds with a hit; in the whole collection about 3.1% have one here. Calls follow the shape of the dose curve; as a rule, active = well fitted curve in the direction sought with a large enough effect; inconclusive = small, poorly fitted or top-dose-only effect, or another doubt; inactive = no such curve, though single readings can be large; an effect the other way counts as inactive or inconclusive. Potency is read from the fitted curve at half-maximal effect.

SMILES | A549 viability | IDH1 R132H inh | TrxR1 inh | Nrf2 block | TrxR1 substrate | Mito fusion yeast
O=C(c1ccc2c(=O)n3c(nc2c1)CCCCC3)N1CCN(C(c2ccccc2)c2ccccc2)CC1 | -17% | 0% | 7% | 21µM* | 2% | -5%
O=C(CSc1nnc(-c2ccccc2)o1)c1nnc(-c2ccccc2)o1 | -4% | 7% | -21% | 7% | -6% | 7%
Cc1c(CCO)sc[n+]1CCc1ccccc1 | . | . | 10% | . | 5% | .
CC(C)CCNCC(O)CON=C1c2ccccc2-c2ccccc21 (centres undefined) | 7% | 12% | 30% | 12% | -2%[57.1 µM] | 0%
O=C1NN(c2ccccc2)C(=O)/C1=C\c1ccccc1 | -1% | -4% | 28µM* | 6% | -5% | -14%
Cc1ccc(C(=O)Oc2cccc(NC(=O)c3ccccc3)c2)cc1C | 11% | 0% | 14% | 2% | 2% | 10µM*
CCCCOc1ccc(/C=N/NC(=S)Nc2cc(C)ccc2C)cc1 | -19% | -5% | -14% | -23% | -7% | -5%
COc1ccc(CNC(=O)c2cc(COc3c(F)cccc3F)on2)cc1OC | -15% | -1% | 3% | 26µM* | -3% | -4%
CCOC(=O)c1ccc(-n2cnc3c(c2=N)C(c2cccc(OC)c2)c2c(ccc4ccccc24)O3)cc1 (centres undefined) | -1% | . | . | -1% | . | .
CCC(=O)Oc1oc(-c2ccccc2)nc1C=Nc1ccc(C)cc1 | -2% | -3% | 7%[11.4 µM] | 4% | 5%[11.4 µM] | -7%
O=C(CCN1CCc2ccccc2CC1)c1ccc2c(c1)OCCO2 | . | 4% | 0.32µM* | 18µM* | 3% | -2%
CC12CCC=CC1C(c1ccc(/C=C/c3ccccc3)cc1F)N(Cc1ccccc1)C2=O (centres undefined) | -4% | . | 30% | ? | 26% | .
Nc1cccc[n+]1C(c1ccnc2ccccc12)[n+]1ccccc1N | . | . | -2% | . | 4% | .
CCN(C(=O)NCc1noc2ccccc12)c1cc(C)ccc1C | 14% | 11% | -5% | -11% | -7% | .
COC(=O)c1cc(NC(=O)c2cc3sccc3n2Cc2ccc(Cl)cc2)cc(C(=O)OC)c1 | -1% | -2% | 25% | -6% | 4% | .
CC(C)(C)c1cc(CCC(=O)NCCc2ccccn2)cc(C(C)(C)C)c1O | -3% | 0% | 14%[57.1 µM] | -18% | 5%[57.1 µM] | 20%
CCOc1ccc(N2C(=O)C(CC(=O)Nc3ccccc3)N(Cc3ccccn3)C2=S)cc1 (centres undefined) | ? | 5% | 48% | 23µM* | 13% | 0%
Cc1cccc(N2C(=O)N(CC(=O)C(C)(C)C)c3ccccc3S2(=O)=O)c1C | -16% | 3% | 13%[57.1 µM] | . | -1%[57.1 µM] | .
COCC(C)NC(=O)CCS(=O)(=O)c1nc(-c2ccc(OC)cc2)cc(C(F)(F)F)n1 (centres undefined) | -2% | 4% | 56µM* | -11% | 17% | 6%
Cc1cc(C)c2sc(N(CCCN(C)C)C(=O)c3ccc(Br)s3)nc2c1 | ? | -6% | -8% | 15µM* | -10% | 7%
CCN(CC)C(=O)Cn1c(C)c(/C=C/c2cc[n+](C)cc2)c2ccccc21 | -9% | -4% | -16% | 5% | -20% | 0%
O=C(N=Nc1c(O)[nH]c2ccccc12)c1cccc(S(=O)(=O)N2CCCCC2)c1 | 3% | -6% | -10% | -9% | -12% | -2%
CC(=O)Nc1ccc(Br)c(Cl)c1 | -2% | 10% | 19% | 0% | 7% | 7%
COc1cccc2cc(C(=O)NCc3ccc(C)cc3)c(=O)oc12 | 1% | 4% | 7% | -9% | 1% | 2%
Cc1ccc2onc(CNC(=O)N3CCN(c4cc(Cl)ccc4C)CC3)c2c1 | -27% | -6% | 5% | ? | -8% | .
SMILES | A549 viability | IDH1 R132H inh | TrxR1 inh | Nrf2 block | TrxR1 substrate | Mito fusion yeast
COc1cc(/C=C(/C(=O)c2cccs2)c2nc3ccccc3[nH]2)ccc1O | ? | -5% | 14µM* | ? | -11%[57.1 µM] | -10%
C=C1C(=O)O[C@@H]2[C@H]3O[C@]3(C)CCC=C(C)CC[C@@H]12 | . | . | 17µM*! | . | 18%[57.1 µM] | -33%
CC(C)C[C@H]1CN([C@@H](CC(C)C)CN2CCC[C@@H]2CN2C(=O)C(=O)NC[C@@H]2Cc2ccccc2)C(=O)C(=O)N1CC1CCCCC1 | -17% | ? | 5% | 2% | -2% | .
O=C(NCC1COc2ccccc2O1)c1cc(S(=O)(=O)N2CCOCC2)c(Cl)cc1Cl (centres undefined) | 0% | -3% | 8% | 23µM* | -8%[57.1 µM] | 9%
COc1ccccc1CN1CC(C(=O)NCCc2ccc(C)o2)CCC1=O (centres undefined) | 5% | 4% | 50µM* | 7% | 1% | 0%
COc1ccccc1NC(=O)N1CCN(c2ccc3nnc(-c4ccc(F)cc4)n3n2)CC1 | -9% | 0% | -45%[0.0914 µM] | 9.2µM* | 8% | 1%
COc1c(Cl)cccc1NC(=O)c1c(NC(=O)Cc2ccccc2)sc2c1CCCC2 | -2% | . | . | 18% | . | .
CCN(CC)CCNc1ccc(CO)c2sc3ccccc3c(=O)c12 | 16µM* | 3% | 7% | 6.5µM* | -4% | 3%
COc1ccccc1NS(=O)(=O)c1ccc(C(=O)N2CCCC(C(F)(F)F)C2)cc1 (centres undefined) | -8% | 1% | -2% | 23µM* | -2% | 1%
COc1cc(/C=C/c2cncc(/C=C/c3cc(OC)c(OC)c(OC)c3)c2)cc(OC)c1OC | . | . | 13% | . | -2% | .
C(=Nc1cnc2ccccc2c1)c1ccncc1 | . | . | 0% | . | 130% | .
CCSC(=O)N1CCN(/[N+]([O-])=N/Oc2ccc([N+](=O)[O-])cc2[N+](=O)[O-])CC1 | . | . | 11µM* | . | 2% | .
Cc1cccc(N2CCN(C(=O)COc3ccc4c(C)cc(=O)oc4c3C)CC2)c1C | -8% | 0% | 25% | 16µM* | 10% | 29%
COc1cc(-c2cc3n(C)c(C)c(CCC(=O)NCc4ccccc4)c(=O)n3n2)cc(OC)c1OC | 9% | 3% | 21%[57.1 µM] | . | 2%[57.1 µM] | .
CCOC(=O)CS(=O)(=O)c1nc(-c2ccc(F)cc2)cc(C(F)(F)F)n1 | ? | 5% | ? | 16µM* | 15%[57.1 µM] | -3%
